In PubChem BioAssay (Tox21):
Inconclusive results are not listed. Calls of active or inactive are those of the source. Unless noted, calls follow the shape of the dose curve; as a rule, active = well fitted curve in the direction sought with a large enough effect in the repeat runs; inconclusive = weak or mixed curves; inactive = no such curve, though single readings can be large; an effect the other way counts as inactive or inconclusive.

Key:
[1] = biological target: Estrogen receptor beta (Homo sapiens) (UniProt Q92731); experiment: qHTS assay to identify small molecule agonists of the estrogen receptor beta (ER-beta) signaling pathway (AID 1259377; active = well fitted activation curve with a large enough effect in the signal ratio in the repeat runs, not every such curve was filed as active; the % refers to the signal ratio)
Sequence of Estrogen receptor beta (Homo sapiens) (Q92731 whole entry, looked up): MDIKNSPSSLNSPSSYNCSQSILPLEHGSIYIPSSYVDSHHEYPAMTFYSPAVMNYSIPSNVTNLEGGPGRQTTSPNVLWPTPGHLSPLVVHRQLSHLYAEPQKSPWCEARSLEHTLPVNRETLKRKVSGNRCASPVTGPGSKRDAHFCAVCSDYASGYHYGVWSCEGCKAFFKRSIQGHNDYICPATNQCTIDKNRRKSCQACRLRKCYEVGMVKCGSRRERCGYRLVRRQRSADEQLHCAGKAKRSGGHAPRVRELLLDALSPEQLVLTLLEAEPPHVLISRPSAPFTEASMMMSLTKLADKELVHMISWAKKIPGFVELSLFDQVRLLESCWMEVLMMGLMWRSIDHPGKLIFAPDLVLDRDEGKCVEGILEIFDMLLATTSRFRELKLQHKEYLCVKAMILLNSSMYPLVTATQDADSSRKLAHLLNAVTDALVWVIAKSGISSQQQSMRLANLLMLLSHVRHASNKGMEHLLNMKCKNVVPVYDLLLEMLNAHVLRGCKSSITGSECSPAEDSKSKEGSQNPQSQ
Outline: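 In HEK293T cells bearing a UAS-beta-lactamase reporter under ER-beta control, DMSO-delivered compounds were incubated for 16 hr at 37C. Activity was detected as fluorescence 2 hours after LiveBLAzer B/G FRET substrate addition.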

[2] = biological target: Estrogen receptor beta (Homo sapiens) (UniProt Q92731); experiment: qHTS assay to identify small molecule antagonists of the estrogen receptor beta (ER-beta) signaling pathway (AID 1259378; active = well fitted inhibition curve with a large enough effect in the signal ratio in the repeat runs, not every such curve was filed as active; the % refers to the signal ratio)
Outline: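 ER-beta-UAS-bla HEK293T (GripTite) cells in 2% charcoal-stripped FBS medium were preincubated 6 hr at 37C, dosed with compound, then stimulated with 1 nM E2 (final) for 16 hr; beta-lactamase reporter read by B/G FRET fluorescence after 2 hr substrate loading.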

[3] = qHTS assay to identify small molecule agonists of the androgen receptor (AR) signaling pathway in the presence of an antagonist - cell viability counter screen (AID 1259379);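 also: MDA-kb2 human breast cancer cells carrying an MMTV luciferase reporter; series mostly up to about 92 µM; nearly all actives have a fitted effect of over 25% in size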
Outline: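 A CellTiter-Fluor read-out measured viability of MDA-kb2 reporter cells (MMTV promoter with AR and GR response elements). Treatment: nilutamide 3.0uM final with compounds at 15 concentrations, 16 hr, 37C, 0% CO2.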

[4] = qHTS assay to identify small molecule agonists of the estrogen receptor beta (ER-beta) signaling pathway - cell viability counter screen (AID 1259380); also: nearly all actives have a fitted effect of over 30% in size
Outline: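 Cells used were ER-beta-UAS-bla HEK293T in medium with 2% charcoal-stripped FBS. They were treated for 16 hr at 37C. Viability came from CellTiter-Glo luminescence.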

[5] = biological target: Androgen receptor (Homo sapiens) (UniProt P10275); experiment: qHTS assay to identify small molecule agonists of the androgen receptor (AR) signaling pathway in the presence of an antagonist (AID 1259381; calls by dose curve; also: nearly all actives have a fitted effect of over 15% in size)
Sequence of Androgen receptor (Homo sapiens) (P10275 whole entry, looked up): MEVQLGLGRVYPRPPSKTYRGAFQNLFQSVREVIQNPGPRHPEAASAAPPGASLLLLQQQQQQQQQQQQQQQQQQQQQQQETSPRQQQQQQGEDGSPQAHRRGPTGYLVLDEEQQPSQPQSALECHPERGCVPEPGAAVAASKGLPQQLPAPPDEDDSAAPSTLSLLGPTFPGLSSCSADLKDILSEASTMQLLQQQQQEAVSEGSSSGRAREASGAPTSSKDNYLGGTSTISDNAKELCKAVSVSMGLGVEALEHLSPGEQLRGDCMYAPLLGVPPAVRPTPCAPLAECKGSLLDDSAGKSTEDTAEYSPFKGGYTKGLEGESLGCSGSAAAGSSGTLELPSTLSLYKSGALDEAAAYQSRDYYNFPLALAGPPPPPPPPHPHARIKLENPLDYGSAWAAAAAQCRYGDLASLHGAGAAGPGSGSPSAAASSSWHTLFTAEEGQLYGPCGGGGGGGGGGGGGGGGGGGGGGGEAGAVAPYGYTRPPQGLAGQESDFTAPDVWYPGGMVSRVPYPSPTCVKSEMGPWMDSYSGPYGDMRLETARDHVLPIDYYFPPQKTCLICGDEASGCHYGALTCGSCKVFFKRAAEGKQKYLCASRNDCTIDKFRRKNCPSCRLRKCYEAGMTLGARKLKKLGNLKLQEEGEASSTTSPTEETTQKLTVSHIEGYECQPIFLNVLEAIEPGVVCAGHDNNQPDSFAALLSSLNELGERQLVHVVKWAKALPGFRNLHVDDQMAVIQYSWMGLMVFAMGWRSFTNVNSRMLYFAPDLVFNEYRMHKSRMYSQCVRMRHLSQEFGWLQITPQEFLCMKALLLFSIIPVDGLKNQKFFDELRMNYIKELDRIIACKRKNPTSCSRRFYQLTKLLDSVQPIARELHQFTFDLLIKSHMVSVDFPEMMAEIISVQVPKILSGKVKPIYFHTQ
Outline: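 Using human MDA-kb2 cells with an MMTV promoter–luciferase construct (AR and GR response elements), agonist activity is scored under 3.0uM nilutamide (final) co-treatment; 16hr incubation, 37C, luminescence readout via ONE-Glo.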

[6] = qHTS assay to identify small molecule antagonists of the estrogen receptor beta (ER-beta) signaling pathway - cell viability counter screen (AID 1259382); also: series mostly up to about 92 µM; nearly all actives have a fitted effect of over 55% in size
Outline: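 Agonist-stimulated (1nM E2) ER-beta-UAS-bla HEK293T cells are incubated with library compounds for 16 hr at 37C. Cell viability is then assessed in the reporter-assay wells by adding CellTiter-Glo and reading luminescence after 30 min.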

[7] = biological target: Estrogen receptor (Homo sapiens) (UniProt P03372); experiment: qHTS assay to identify small molecule agonists of the estrogen receptor alpha (ER-alpha) signaling pathway in the presence of an antagonist (AID 1259383; calls by dose curve; also: top concentration of the series differs between compounds; nearly all actives have a fitted effect of over 15% in size)
Sequence of Estrogen receptor (Homo sapiens) (P03372 whole entry, looked up): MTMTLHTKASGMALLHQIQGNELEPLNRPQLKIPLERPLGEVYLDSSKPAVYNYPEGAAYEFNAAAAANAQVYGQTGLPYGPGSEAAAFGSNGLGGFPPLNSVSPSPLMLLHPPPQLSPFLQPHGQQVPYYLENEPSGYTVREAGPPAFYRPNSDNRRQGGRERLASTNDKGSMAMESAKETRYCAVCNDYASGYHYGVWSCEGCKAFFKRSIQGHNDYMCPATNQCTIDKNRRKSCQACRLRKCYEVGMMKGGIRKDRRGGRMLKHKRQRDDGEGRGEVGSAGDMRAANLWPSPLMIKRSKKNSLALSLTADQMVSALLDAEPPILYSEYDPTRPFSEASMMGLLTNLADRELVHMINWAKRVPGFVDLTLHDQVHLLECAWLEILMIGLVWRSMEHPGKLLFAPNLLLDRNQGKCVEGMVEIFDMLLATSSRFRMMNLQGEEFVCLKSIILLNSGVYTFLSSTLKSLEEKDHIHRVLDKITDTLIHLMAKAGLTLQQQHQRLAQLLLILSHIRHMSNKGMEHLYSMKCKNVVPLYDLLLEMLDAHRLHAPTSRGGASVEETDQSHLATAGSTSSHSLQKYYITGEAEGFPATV
Outline: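 Using VM7Luc4E2 cells seeded 24hr before treatment, antagonist ICI-182,780 (10.0nM final) was added, followed by compounds at 15 concentrations. Plates incubated 22hr; ONE-Glo luminescence quantified reporter activity.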

[8] = biological target: Thyrotropin receptor (Homo sapiens) (UniProt P16473); experiment: qHTS assay to identify small molecule antagonists of the thyroid stimulating hormone receptor (TSHR) signaling pathway (AID 1259385; calls by dose curve; also: nearly all actives have a fitted effect of over 20% in size)
Sequence of Thyrotropin receptor (Homo sapiens) (P16473 whole entry, looked up): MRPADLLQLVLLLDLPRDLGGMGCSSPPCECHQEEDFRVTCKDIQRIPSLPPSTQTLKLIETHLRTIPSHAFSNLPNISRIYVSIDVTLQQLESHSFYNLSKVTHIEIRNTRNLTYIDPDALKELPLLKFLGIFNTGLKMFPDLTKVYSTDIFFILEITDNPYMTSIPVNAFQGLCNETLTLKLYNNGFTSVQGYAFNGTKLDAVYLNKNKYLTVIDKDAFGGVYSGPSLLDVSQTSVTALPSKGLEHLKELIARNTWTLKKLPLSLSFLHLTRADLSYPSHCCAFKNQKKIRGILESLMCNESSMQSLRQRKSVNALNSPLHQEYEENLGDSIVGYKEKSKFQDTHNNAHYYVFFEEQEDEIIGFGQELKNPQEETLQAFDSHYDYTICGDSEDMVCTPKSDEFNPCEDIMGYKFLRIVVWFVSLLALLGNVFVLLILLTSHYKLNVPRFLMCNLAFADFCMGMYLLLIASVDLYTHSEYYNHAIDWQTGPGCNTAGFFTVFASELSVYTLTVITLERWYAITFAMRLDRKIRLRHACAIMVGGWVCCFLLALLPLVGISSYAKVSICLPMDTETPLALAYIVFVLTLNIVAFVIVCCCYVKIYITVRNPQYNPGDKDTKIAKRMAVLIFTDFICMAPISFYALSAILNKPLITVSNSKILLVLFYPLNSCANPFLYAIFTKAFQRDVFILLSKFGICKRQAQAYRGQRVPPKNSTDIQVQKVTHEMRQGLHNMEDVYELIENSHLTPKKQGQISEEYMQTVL
Outline: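 TSHR-HEK293 cells were plated and held 18 h at 37C/5% CO2, then given compound plus Ro20-1724 and stimulated with TSH at 1.5 ng/mL final. After 30 min at room temperature, cAMP was detected with cAMP-d2/anti-cAMP-cryptate (1 h) by fluorescence.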

[9] = qHTS assay to identify small molecule agonists of the estrogen receptor alpha (ER-alpha) signaling pathway in the presence of an antagonist - cell viability counter screen (AID 1259386);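 also: series mostly up to about 92 µM; cells exposed to compounds for 22 h at 37 °C before the viability read; nearly all actives have a fitted effect of over 30% in size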
Outline: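 ICI-182,780 at 10.0nM final accompanies the compound titration (15 concentrations, 22hr, 37C) on VM7Luc4E2 cells. The CellTiter-Fluor fluorescence readout runs in the same wells as the luciferase assay.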

[10] = qHTS assay to identify small molecule agonists or antagonists of the thyroid stimulating hormone receptor (TSHR) signaling pathway - wild type cell line counter screen (AID 1259384; calls by dose curve)
Outline: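 Wild-type HEK293 cells were plated 18 h at 37 C/5% CO2, pin-dosed with compound plus Ro20-1724 medium, held 30 min at room temperature, then given cAMP-d2 and anti-cAMP-cryptate; fluorescence was read after 1 h. Fifteen concentrations, triplicate.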
% is scaled to controls: 0 for no effect and ±100 for the full control effect.

CCCC(CCC)(C(=O)OCC)C(=O)OCC
inactive: outcome [1] | Potency [2] | Potency [3] | Potency [4] | Potency [5] | outcome [6] | Potency [7] | Potency [8] | Potency [9]

CC(C)c1ccccc1
inactive: outcome [1] | Potency [2] | Potency [3] | Potency [4] | Potency [5] | outcome [6] | Potency [7] | outcome [10] | Potency [8] | Potency [9]

C[C@@H]1CN(c2c(F)c(N)c3c(=O)c(C(=O)O)cn(C4CC4)c3c2F)C[C@H](C)N1
inactive: activation [1] 3.1% [at 19 µM] | activity, negative = inhibition [2] 17% [at 19 µM] | activity change, negative = cytotoxicity [3] 2.69% [at 19 µM] | activity change, negative = cytotoxicity [4] 6.77% [at 19 µM] | activity change, negative = cytotoxicity [6] 5.91% [at 19 µM] | activation [7] 0.0574% [at 19 µM] | cAMP activity change [10] 4.73% [at 18.9 µM] | activity change, negative = inhibition [8] -0.774% [at 19 µM] | activity change, negative = cytotoxicity [9] 1.7% [at 19 µM]

Cc1c(C(=O)NCCO)[n+](=O)c2ccccc2n1[O-]
inactive: outcome [1] | Potency [2] | Potency [3] | Potency [4] | Potency [5] | outcome [6] | outcome [10] | Potency [8] | Potency [9]

CC(=O)N(CC(O)CN(C(C)=O)c1c(I)c(C(=O)NCC(O)CO)c(I)c(C(=O)NCC(O)CO)c1I)c1c(I)c(C(=O)NCC(O)CO)c(I)c(C(=O)NCC(O)CO)c1I (stereo not given)
inactive: outcome [1] | Potency [2] | Potency [3] | Potency [4] | outcome [6] | Potency [7] | outcome [10] | Potency [8] | Potency [9]

CN1CCN(c2c(F)cc3c(=O)c(C(=O)O)cn4c3c2SCC4)CC1
inactive: outcome [1] | Potency [2] | Potency [3] | Potency [4] | outcome [6] | Potency [7] | outcome [10] | Potency [8] | Potency [9]

CCCCC1CCC(=O)O1 (stereo not given)
inactive: outcome [1] | Potency [2] | Potency [3] | Potency [4] | outcome [6] | Potency [7] | outcome [10] | Potency [8] | Potency [9]

CCOC(=O)C(Br)c1ccccc1 (stereo not given)
inactive: outcome [1] | Potency [2] | Potency [3] | Potency [4] | outcome [6] | Potency [7] | outcome [10] | Potency [8] | Potency [9]

CN1CCN(c2c(F)cc3c(=O)c(C(=O)O)cn(CCF)c3c2F)CC1
inactive: outcome [1] | Potency [2] | Potency [3] | Potency [4] | outcome [6] | Potency [7] | outcome [10] | Potency [8] | Potency [9]

Cn1cnc2c(F)c(Nc3ccc(Br)cc3Cl)c(C(=O)NOCCO)cc21
inactive: outcome [1] | Potency [2] | Potency [3] | Potency [4] | Potency [5] | outcome [6] | Potency [9]

Cc1c[nH]c(=S)[nH]c1=O
inactive: outcome [1] | Potency [2] | Potency [3] | Potency [4] | outcome [6] | Potency [7] | Potency [9]

CC(CNC1CCCCC1)OC(=O)c1ccccc1 (stereo not given)
inactive: outcome [1] | Potency [2] | Potency [3] | Potency [4] | outcome [6] | Potency [7] | outcome [10] | Potency [8] | Potency [9]

O=C1C=CC(=O)O1
inactive: outcome [1] | Potency [2] | Potency [3] | Potency [4] | outcome [6] | Potency [7] | Potency [8] | Potency [9]

CCCCc1ccc2nc(NC(=O)OC)[nH]c2c1
inactive: outcome [1] | Potency [2] | Potency [4] | Potency [5] | outcome [6] | Potency [7] | Potency [9]

CCCCNCCCC
inactive: outcome [1] | Potency [2] | Potency [3] | Potency [4] | outcome [6] | outcome [10] | Potency [8] | Potency [9]

COc1ccc(Nc2ccc(OC)cc2)cc1
inactive: outcome [1] | Potency [2] | Potency [4] | outcome [6] | Potency [7] | outcome [10] | Potency [8]

C=CC(C)(O)CC/C=C(\C)CCC=C(C)C (stereo not given)
inactive: outcome [1] | Potency [2] | Potency [3] | Potency [4] | outcome [6] | Potency [9]

Cc1c(N)cccc1N
inactive: outcome [1] | Potency [2] | Potency [3] | Potency [4] | outcome [6] | outcome [10] | Potency [8] | Potency [9]

CCOc1ccc(OCC)c(Cl)c1
inactive: outcome [1] | Potency [2] | Potency [4] | outcome [6] | Potency [7] | outcome [10] | Potency [8] | Potency [9]

NC(Cc1ccc(F)cc1)C(=O)O (stereo not given)
inactive: activation [1] -1.32% [at 8.39 µM] | activity, negative = inhibition [2] 7.98% [at 8.39 µM] | activity change, negative = cytotoxicity [3] -0.068% [at 8.39 µM] | activity change, negative = cytotoxicity [4] 1.35% [at 8.39 µM] | activity change, negative = cytotoxicity [6] 1.79% [at 8.39 µM] | cAMP activity change [10] -1.15% [at 8.39 µM] | activity change, negative = inhibition [8] -1.13% [at 8.39 µM] | activity change, negative = cytotoxicity [9] 2.6% [at 8.39 µM]

NC(=O)Cc1cccc(C(=O)c2ccccc2)c1N
inactive: outcome [1] | Potency [2] | Potency [3] | Potency [4] | outcome [6] | Potency [9]

COc1cc(C)ccc1C(C)C
inactive: outcome [1] | Potency [2] | Potency [4] | outcome [6] | Potency [7] | Potency [8] | Potency [9]

CC(C)C(=O)OC/C=C/c1ccccc1
inactive: outcome [1] | Potency [2] | Potency [3] | outcome [6] | Potency [7] | outcome [10] | Potency [8] | Potency [9]

COc1cc(Cl)ccc1Cl
inactive: outcome [1] | Potency [2] | Potency [3] | Potency [4] | outcome [6] | outcome [10] | Potency [8] | Potency [9]

O=C1CCCc2ccccc21
inactive: outcome [1] | Potency [2] | Potency [4] | outcome [6] | Potency [7] | outcome [10] | Potency [8] | Potency [9]

CC(C)=CCC[C@](C)(O)[C@@H]1CC=C(C)CC1
inactive: outcome [1] | Potency [2] | Potency [3] | Potency [4] | outcome [6] | outcome [10] | Potency [8] | Potency [9]
